# Measured values as given in PubChem BioAssay.
# Assay: anti-His antibody binders, primary screen, artefact control for SMM control protein annotation, biochemical, small-molecule microarray, 635 nm fluorescence (AID 1128);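 also: score merges feature fluorescence with signal-to-noise for each printed compound spot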
# Settings: anti-His Alexa647 antibody binding, higher = more signal
row,SMILES,composite z-score
1,CN(C)C(=O)[C@@]1(CCC(=O)OC(C)(C)C)N=C(c2ccc(OCCCO)cc2)O[C@H]1c1ccccc1N=[N+]=[N-],0.546
2,COCCOC(=O)N1C(=O)[C@@]2(c3cc(C#CCCO)ccc31)[C@H](C(=O)NC[C@H](O)c1ccccc1)[C@H]1C(=O)O[C@H](c3ccccc3)[C@H](c3ccccc3)N1[C@@H]2c1ccccc1OCCO,-0.338
3,COc1ccc([Si](C)(C)[C@H]2[C@H](CCO)O[C@@]3(C(=O)N(Cc4cccc(N5CCOC5=O)c4)c4ccccc43)[C@@H]2C)cc1,0.56
4,CN(C)CCCC[C@@H]1NC(=O)[C@H]2C[C@@H](C(=O)NCCCCCCNC(=O)CS)[C@@H](c3ccc(O)cc3)N2C1=O,0.135
5,CC(C)=CCCC(C)=CC(O)C1C=CC2C(=O)N(c3ccccc3)C(=O)C2N1Nc1ccc([N+](=O)[O-])cc1 (centres undefined),0.987
6,COC(=O)[C@@]1(Cc2ccc(OC)cc2)[C@H]2c3cc(C(=O)N(C)C)n(Cc4cc(F)c(F)c(F)c4)c3C[C@H]2CN1C(=O)c1ccccc1,1
7,COCCOC(=O)N1C(=O)[C@@]2(c3cc(C#CCC(C(=O)OC)C(=O)OC)ccc31)[C@H](C(=O)N1CCCCCCC1)[C@H]1C(=O)O[C@H](c3ccccc3)[C@H](c3ccccc3)N1[C@@H]2c1ccc(O)cc1,2.63
8,[N-]=[N+]=Nc1ccccc1[C@H]1OC(c2ccc(OCCCO)cc2)=N[C@@]1(Cc1ccccc1)C(=O)NCc1ccccc1,1.29
9,COC(=O)C(CC#Cc1ccc2c(c1)[C@]1(C(=O)N2)[C@H](c2ccc(O)cc2)N2[C@H](c3ccccc3)[C@H](c3ccccc3)OC(=O)[C@H]2[C@@H]1C(N)=O)C(=O)OC,-2.69
